# Measured values: the supplement of paper PMC8728848
# This is one part of a sample in which the strongest signals are shown more often than they occur.
# Tests used:
# Experiment in all cases: glycan array binding signal (z-score within array); higher = stronger binding
# Conditions in all cases: glycan notation: IUPAC condensed, linker removed
# Fuc(a1-2)Gal(b1-3)GalNAc = target: Fuc(a1-2)Gal(b1-3)GalNAc
# Method in brief: (§1)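 Glycan array data came from 3228 arrays in the Consortium for Functional Glycomics database, and only arrays with an available protein sequence were kept. Glycan names were put into IUPAC-condensed notation, and columns mapping to the same glycan were averaged. The binding signal is a within-array Z-score, averaged across arrays of one protein sequence run at different concentrations or buffers and across linkers. A negative Z-score can be read as non-binding.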
# [1] = target: Fuc(a1-2)Gal(b1-3)GalNAc(b1-4)[Neu5Ac(a2-3)]Gal(b1-4)Glc
# Method in brief: as §1
# [2] = target: Fuc(a1-2)Gal(b1-3)GlcNAc(b1-3)[Neu5Ac(a2-6)Gal(b1-4)GlcNAc(b1-6)]Gal(b1-4)Glc
# Method in brief: as §1
# [3] = target: Fuc(a1-2)Gal(b1-3)GlcNAc6S
# Method in brief: as §1
# [4] = target: Fuc(a1-2)Gal(b1-3)[Fuc(a1-4)]GlcNAc
# Method in brief: as §1
# [5] = target: Fuc(a1-2)Gal(b1-3)[Fuc(a1-4)]GlcNAc(b1-2)Man(a1-3)[Fuc(a1-2)Gal(b1-3)[Fuc(a1-4)]GlcNAc(b1-2)Man(a1-3)]Man(b1-4)GlcNAc(b1-4)GlcNAc
# Method in brief: as §1
# Fuc(a1-2)Gal(b1-4)Glc = target: Fuc(a1-2)Gal(b1-4)Glc
# Method in brief: as §1
# Fuc(a1-2)Gal(b1-4)Glc6S = target: Fuc(a1-2)Gal(b1-4)Glc6S
# Method in brief: as §1
# [6] = target: Fuc(a1-2)Gal(b1-4)GlcNAc(b1-2)Man
# Method in brief: as §1
# [7] = target: Fuc(a1-2)Gal(b1-4)[Fuc(a1-3)]GlcNAc
# Method in brief: as §1
# [8] = target: Fuc(a1-2)[Gal(a1-3)]Gal(b1-4)[Fuc(a1-3)]Glc
# Method in brief: as §1
# [9] = target: Fuc(a1-2)[Gal(a1-3)]Gal(b1-4)[Fuc(a1-3)]GlcNAc
# Method in brief: as §1
# [10] = target: Fuc(a1-2)[GalNAc(a1-3)]Gal(b1-3)GlcNAc
# Method in brief: as §1
# [11] = target: Fuc(a1-2)[GalNAc(a1-3)]Gal(b1-3)GlcNAc(b1-2)Man(a1-3)[Fuc(a1-2)[GalNAc(a1-3)]Gal(b1-3)GlcNAc(b1-2)Man(a1-6)]Man(b1-4)GlcNAc(b1-4)GlcNAc
# Method in brief: as §1
# [12] = target: Fuc(a1-3)[Gal(b1-4)]GlcNAc(b1-3)GalNAc
# Method in brief: as §1
# [13] = target: Fuc(a1-3)[Gal3S(b1-4)]GlcNAc
# Method in brief: as §1
# [14] = target: Fuc(a1-3)[GalNAc(b1-4)]GlcNAc
# Method in brief: as §1
# [15] = target: Gal(a1-4)Gal(b1-3)GlcNAc(b1-2)Man(a1-3)[Gal(a1-4)Gal(b1-3)GlcNAc(b1-2)Man(a1-6)]Man(b1-4)GlcNAc(b1-4)GlcNAc
# Method in brief: as §1
# Gal(a1-4)GlcNAc = target: Gal(a1-4)GlcNAc
# Method in brief: as §1
# Gal(b1-3)Gal = target: Gal(b1-3)Gal
# Method in brief: as §1
# Gal(b1-3)GalNAc = target: Gal(b1-3)GalNAc
# Method in brief: as §1
# [16] = target: Gal(b1-3)GlcNAc(b1-2)Man(a1-3)[GlcNAc(b1-4)][Gal(b1-3)GlcNAc(b1-2)Man(a1-6)]Man(b1-4)GlcNAc(b1-4)GlcNAc
# Method in brief: as §1
# [17] = target: Gal(b1-3)GlcNAc(b1-3)Gal(b1-4)GlcNAc(b1-3)Gal(b1-4)GlcNAc(b1-2)[Gal(b1-3)GlcNAc(b1-3)Gal(b1-4)GlcNAc(b1-3)Gal(b1-4)GlcNAc(b1-6)]Man(a1-6)[Gal(b1-3)GlcNAc(b1-3)Gal(b1-4)GlcNAc(b1-3)Gal(b1-4)GlcNAc(b1-2)Man(a1-3)]Man(b1-4)GlcNAc(b1-4)[Fuc(a1-6)]GlcNAc
# Method in brief: as §1
# [18] = target: Gal(b1-3)GlcNAc(b1-3)GalNAc
# Method in brief: as §1
# [19] = target: Gal(b1-3)[Neu5Ac(a2-6)]GalNAc
# Method in brief: as §1
# Gal(b1-4)Gal = target: Gal(b1-4)Gal
# Method in brief: as §1
# [20] = target: Gal(b1-4)GlcNAc(b1-2)Man(a1-3)[Gal(b1-4)GlcNAc(b1-2)Man(a1-6)]Man(b1-4)GlcNAc(b1-4)[Fuc(a1-6)]GlcNAc
# Method in brief: as §1
# [21] = target: Gal(b1-4)GlcNAc(b1-2)Man(a1-3)[Man(a1-6)]Man(b1-4)GlcNAc(b1-4)GlcNAc
# Method in brief: as §1
binder,measurement,setting,value
"SHCBP1-GST (Homo sapiens), Q8NEM2 (protein) MADGSLTGGGLEAAAMAPERMGWAVEQELASLEKGLFQDEDSCSDCSYRDKPGSSLQSFMPEGKTFFPEIFQTNQLLFYERFRAYQDYILADCKASEVQEFTAEFLEKVLEPSGWRAVWHTNVFKVLVEITDVDFAALKAVVRLAEPYLCDSQVSTFTMECMKELLDLKEHRLPLQELWVVFDDSGVFDQTALAIEHVRFFYQNIWRSWDEEEEDEYDYFVRCVEPRLRLHYDILEDRVPSGLIVDYHNLLSQCEESYRKFLNLRSSLSNCNSDSEQENISMVEGLKLYSEMEQLKQKLKLIENPLLRYVFGYQKNSNIQAKGVRSSGQKITHVVSSTMMAGLLRSLLTDRLCQEPGEEEREIQFHSDPLSAINACFEGDTVIVCPGHYVVHGTFSIADSIELEGYGLPDDIVIEKRGKGDTFVDCTGADIKISGIKFVQHDAVEGILIVHRGKTTLENCVLQCETTGVTVRTSAEFLMKNSDLYGAKGAGIEIYPGSQCTLSDNGIHHCKEGILIKDFLDEHYDIPKISMVNNIIHNNEGYGVVLVKPTIFSDLQENAEDGTEENKALKIQTSGEPDVAERVDLEELIECATGKMELCARTDPSEQVEGNCEIVNELIAASTQKGQIKKKRLSELGITQADDNLMSQEMFVGIVGNQFKWNGKGSFGTFLF",glycan array binding signal (z-score),Fuc(a1-2)Gal(b1-3)GalNAc,-0.317
same,glycan array binding signal (z-score),[1],-0.821
same,glycan array binding signal (z-score),[2],-0.751
same,glycan array binding signal (z-score),[3],-0.806
same,glycan array binding signal (z-score),[4],0.085
same,glycan array binding signal (z-score),[5],0.999
same,glycan array binding signal (z-score),Fuc(a1-2)Gal(b1-4)Glc,-0.192
same,glycan array binding signal (z-score),Fuc(a1-2)Gal(b1-4)Glc6S,-0.251
same,glycan array binding signal (z-score),[6],-0.583
same,glycan array binding signal (z-score),[7],-0.113
same,glycan array binding signal (z-score),[8],-0.299
same,glycan array binding signal (z-score),[9],0.298
same,glycan array binding signal (z-score),[10],-0.199
same,glycan array binding signal (z-score),[11],-0.355
same,glycan array binding signal (z-score),[12],2.35
same,glycan array binding signal (z-score),[13],-0.161
same,glycan array binding signal (z-score),[14],0.35
same,glycan array binding signal (z-score),[15],4.1
same,glycan array binding signal (z-score),Gal(a1-4)GlcNAc,-0.477
same,glycan array binding signal (z-score),Gal(b1-3)Gal,0.702
same,glycan array binding signal (z-score),Gal(b1-3)GalNAc,-0.251
same,glycan array binding signal (z-score),[16],2.98
same,glycan array binding signal (z-score),[17],3.45
same,glycan array binding signal (z-score),[18],0.539
same,glycan array binding signal (z-score),[19],-1.01
same,glycan array binding signal (z-score),Gal(b1-4)Gal,-0.879
same,glycan array binding signal (z-score),[20],0.409
same,glycan array binding signal (z-score),[21],0.6
